This is a sample that favours compounds with a hit; in the whole collection about 3.6% have one here.
Pf apPOL block: Pf-apPOL inhibitors, biochemical, fluorescence | AID 1794808, 2022 | inhibition, % at 10 µM | Plasmodium falciparum apicoplast DNA polymerase (apPOL) | 210,000 compounds, 0.25% hits | Recombinant Pf-apPOL, molecular beacon fluorescence, 1.5 h
mHTT-CaM PPI inh: mutant huntingtin-calmodulin interaction inhibitors – biochemical, AlphaScreen, primary screen; AlphaScreen His-mHTT/GST-CaM binding, luminescence; 190,000 compounds, 3.6% hits; inhibition, % at 15 µM; AID 1671202, 2021
Hits are given with their value; - = inactive; . = no result shown; + = active, no number; ! = not active in a repeat. Cut-off read from the data, not from the text of the source: active = inhibition above about 50%; inactive = the rest.

SMILES | Pf apPOL block | mHTT-CaM PPI inh
COc1ccc(NCc2ccc(C)s2)cc1OC | - | 71
Cc1ccc(-c2nn(-c3cc(N4CCNCC4)ccc3[N+](=O)[O-])c(=O)c3ccccc23)cc1C | - | 100.3
CCN1CCn2cc(C(=O)N3CCN(c4ccc(Cl)cc4)CC3)nc2C1 | - | -
CCc1nc2oc3cc(OC)ccc3c(=O)c2c(=O)n1-c1ccc(C)cc1 | - | -
N#CC1=C(SCC(=O)Nc2ccccc2)NC(=O)C(C#N)C12CCCC2 (stereo unspecified) | - | -
O=C(c1ccc(-c2cccnc2)nc1)N1CCN(c2ccccc2)CC1 | - | -
OC(CN1c2ccccc2Sc2ccccc21)Cn1cnc(-c2ccccc2)c1-c1ccccc1 (stereo unspecified) | . | 100
Cc1ccc(C2=NN(C(=O)CCC(=O)O)C(c3ccc(Br)cc3)C2)cc1 (stereo unspecified) | 72 | -
CC1Oc2ccccc2C=C1C=CC(=O)c1cccc(O)c1 (stereo unspecified) | - | 61.0
O=C(Cc1ccc(F)cc1)Nc1nnc(-c2ccc3c(c2)CCCC3)o1 | - | -
Cc1ccc(CC(=O)Nc2nnc(C3CC(=O)N(c4ccc(Cl)cc4)C3)o2)cc1 (stereo unspecified) | - | -
Cc1oc2ccc(OCc3cccc(F)c3)cc2c1C(=O)O | 56 | -
CCOc1cc(/C=C2\C(=O)ON=C2C)cc(Cl)c1OCc1ccc(C)cc1 | - | 71
CC(=O)Nc1ccc(S[C@@H](CCN2CC[C@H](C(C)(C)C)CCC2=O)c2ccccc2)cc1 | - | 60.7
CCC(=O)NC(c1cccc([N+](=O)[O-])c1)c1ccc2cccnc2c1O (stereo unspecified) | - | 100
OC(COC12CC3CC(CC(C3)C1)C2)CN1CCN(c2cccc(C(F)(F)F)c2)CC1 (stereo unspecified) | - | -
CN(C)c1ccc(Nc2c([N+](=O)[O-])cc([N+](=O)[O-])c3cccnc23)cc1 | - | 87
O=C(NCCC1=CCCCC1)c1ccncc1 | - | -
Cc1ccc(CNC(=O)C2(C)CCCN(C(=O)Nc3ccc(C)cc3)C2)cc1 (stereo unspecified) | - | -
CC(=O)N1CCc2cc(N3CC(C(=O)Nc4ccc(F)cc4Cl)CC3=O)ccc21 (stereo unspecified) | - | -
Cc1c(Cl)cccc1S(=O)(=O)N1CCCC(C)(C(=O)NCc2ccccc2)C1 (stereo unspecified) | - | 65
CCn1ccc2oc(C)c(C(=O)N3CCC(N4CCCCC4)CC3)c2c1=O | - | -
Cc1ccc(C2=NN(C(=O)CN3CCCCC3)C(c3cccn3C)C2)cc1C (stereo unspecified) | - | 91.2
O=C(/C=C/c1cccc([N+](=O)[O-])c1)Nc1ccccn1 | - | -
CC1=NN(c2cccc(C(=O)O)c2)C(=O)/C1=C/c1ccc(-c2cc(Cl)ccc2Cl)o1 | - | -
SMILES | Pf apPOL block | mHTT-CaM PPI inh
Cc1ccccc1NC(=O)N1CCC(N2CCN(Cc3ccccc3)C2=O)CC1 | - | -
CCN(C)c1nc(-c2cccc(F)c2)c2c(N)n(-c3cc(F)ccc3F)nc2n1 | - | 54
O=C(CC(Cc1ccc(Cl)cc1)C(=O)O)Nc1ccc([N+](=O)[O-])cc1 (stereo unspecified) | - | -
CC12CC3(C)CC(C)(C1)CC(C(=O)Nc1ccc(C45CC6CC(CC(C6)C4)C5)cc1)(C2)C3 | - | -
CCC(=O)NC(c1ccco1)c1ccc2cccnc2c1O (stereo unspecified) | - | 100
O=[N+]([O-])c1ccc2nn(-c3ccccc3)cc2c1 | - | -
O=C(NCc1ccc(F)cc1)N1CCC2(CC1)Nc1cc(F)ccc1-n1cccc12 | - | 59
O=C(c1ccc(F)cc1)N1CCC(n2c(-c3ccco3)nc3cccnc32)C1 (stereo unspecified) | - | -
Cc1ccc(C2CC(c3ccccc3)n3nnnc3N2)cc1 (stereo unspecified) | - | -
N#Cc1ccc(Oc2ccc(C(=O)Nc3ccccc3)cc2)cc1 | 68.3 | -
Cc1c(C(=O)NCc2ccc(F)cc2)oc2ccc(S(=O)(=O)N3CCCCCC3)cc12 | 51.6 | -
O=C(NCc1ccc(F)cc1)C1CC(=O)N(c2ccc3c(c2)CCN3C(=O)C2CCC2)C1 (stereo unspecified) | - | -
COc1ccccc1CNc1ccc2c(c1)ncn2-c1ccccc1 | - | 69.0
Cc1cc(OCC(=O)Nc2ccccc2Cl)nc(N2CCCC2)n1 | - | -
Nc1ccccc1C(=O)NNC(=O)c1ccc(Cl)cc1 | - | .
Cc1cc(Br)cc(C)c1NC(=O)c1sc2ccccc2c1Cl | - | -
O=C(c1cnccn1)N1CCC(Oc2nc3ccccc3s2)CC1 | - | -
O=C(c1ccc(-c2cccnc2)nc1)N1CCN(c2cccc(Cl)c2)CC1 | - | 76
Cc1ccc(NC(=O)Cc2nc(-c3ccccn3)n[nH]2)cc1 | - | 69
CCOc1ccc(C(O)=C2C(=O)C(=O)N(c3nnc(C)s3)C2c2ccc([N+](=O)[O-])cc2)cc1 (stereo unspecified) | - | -
N#Cc1c(NC(=O)CO/N=C/c2ccccc2)oc(-c2ccccc2)c1-c1ccccc1 | - | -
COc1ccc(C(=O)ON=C2C=CC(=O)C=C2)cc1 | - | 53.0
CCC(C)NC(=O)CSc1nc2ccsc2c(=O)n1-c1ccc(Br)cc1 (stereo unspecified) | - | -
O=C(NCCCN1CCCCC1)c1cccnc1N1CCNC(c2ccccc2)C1 (stereo unspecified) | - | -
Cc1ccccc1NC(=O)NCCN1CCN(c2ccc(Cl)cc2)CC1 | - | -
SMILES | Pf apPOL block | mHTT-CaM PPI inh
CCC(C)NC(=O)c1cnn2c(C)c(Cc3ccccc3C)c(C)nc12 (stereo unspecified) | - | 87.0
CCOC(=O)CN1CC23C=CC(O2)C(C(=O)Nc2cccc(F)c2)C3C1=O (stereo unspecified) | - | -
N#CC1=C(S)N[C@H](c2cccnc2)[C@@](C#N)(C(N)=S)[C@H]1c1cccnc1 | . | -
COCOCCn1cc(CN2CCS(=O)(=O)N(Cc3ccc(-c4ccc(Cl)nc4)cc3)C(CC(C)C)C2=O)nn1 (stereo unspecified) | - | -
COc1cc(OC)c2ccc(=O)oc2c1C(CC(=O)N1CCCC1)c1ccc2c(c1)OCO2 (stereo unspecified) | - | -
S=c1[nH]nc(-c2ccco2)n1/N=C/C=C/c1ccco1 | . | -
Cc1noc(-c2cccn2Cc2ccccc2)n1 | - | -
O=C(Cn1cc(-c2ccc(F)cc2)oc1=O)NCc1ccc(N2CCCCC2)cc1 | - | -
COCc1cc(C)nc(NCc2ccc(C)cc2)c1C#N | - | -
COc1ccccc1C1C(C#N)=C(C(C#N)C#N)NC(O)(C2CC2)C1[n+]1ccc(C)cc1 (stereo unspecified) | - | -
COc1ccc(Oc2ccc(C(=O)C=CN(C)C)cc2)cc1 | - | .
CCOc1ccc(CN(CCc2ccc3c(c2)OCO3)Cc2cc(OC)c(OC)c(OC)c2)cc1 | - | -
CS(=O)(=O)NCCn1ncc2c(NCc3ccc(F)cc3)ncnc21 | - | -
O=C(NCCN1CCN(c2ccc(F)cc2)CC1)C(=O)NCc1ccc(F)cc1 | - | -
Cc1ccc(O)c(N=Cc2ccc(Br)c([N+](=O)[O-])c2)c1 | - | 58
NC1=NNC(c2ccccc2)=CS1 | - | 53
CCOC(=O)c1ccc(-n2sccc2=O)cc1 | 96 | .
O=c1sc2ccccc2c(Nc2ccc([N+](=O)[O-])cc2)c1[N+](=O)[O-] | . | -
COc1cc(C2C(=O)N(C3CCCCC3)CC(=O)N2Cc2ccccc2)ccc1OC(C)C (stereo unspecified) | - | -
Oc1ccc(C2Oc3ccccc3C3CC(c4cccs4)=NN32)cc1O (stereo unspecified) | - | -
CCCCN(CC)S(=O)(=O)c1ccc(C(=O)Nc2nnc(C3CC3)o2)cc1 | - | -
COc1cc(S(=O)(=O)N2CCN(c3ccccc3F)CC2)c(C)cc1C | - | -
CC1=NN(c2ccccc2)C(=O)/C1=C/c1ccc(-c2cccc([N+](=O)[O-])c2)o1 | - | -
